The list is not random: actives were taken first. Their share in the collection is about 3.7%.
Anthrax LF inh2: blocks Bacillus anthracis lethal factor protease. multiplex microsphere protease cleavage assay, LF. inhibition, % at 10 µM. hit rate 0.12% among 360,000; note: plate controls were buffer without enzyme for full effect and enzyme alone for no effect
BoNT-F LC inh: inhibitors of Botulinum neurotoxin F light chain protease; Multiplex microsphere protease cleavage assay, flow cytometry; hit rate 0.22% among 360,000; inhibition, % at 10 µM; AID 588497; in the data active = inhibition above about 35%, passing the limit was not always enough; inconclusive = no clear call, values can overlap the other calls; note: plate controls were buffer without enzyme for full effect and enzyme alone for no effect
MazF activator: increases E. coli MazEF RNase cleavage of RNA | hit rate 0.32% among 350,000 | FAM/BHQ RNA-DNA oligo cleavage fluorescence, 5 h | activation, % at 20 µM; in the data active = activation above about 50%
Target sequence (P0AE70 whole entry, looked up): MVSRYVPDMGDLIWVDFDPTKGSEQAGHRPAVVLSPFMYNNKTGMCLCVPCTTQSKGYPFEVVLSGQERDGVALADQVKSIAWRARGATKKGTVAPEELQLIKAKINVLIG
BoNT A protease: blocks Botulinum neurotoxin A light chain protease; multiplex microsphere protease substrate cleavage, flow cytometry; hit rate 0.17% among 360,000; inhibition, % at 10 µM; note: plate controls were buffer without enzyme for full effect and enzyme alone for no effect
Bead autofluor: compound fluorescence in toxin protease inhibitor counterscreen | compound autofluorescence counterscreen, microsphere flow cytometry; hits give high values | fluorescence intensity (test concentration not listed) | hit rate 3.1% among 360,000; in the data active = fluorescence intensity above about 16000; inconclusive = no clear call, values can overlap the other calls
* marks the source's active call; other numbers are inactive results. Cut-off read from the data, not from the text of the source, unless noted: active = inhibition above about 30%; inconclusive = no clear call, values can overlap the other calls; inactive = below that.

Results for COc1ccc(CNc2cc(C)ccc2C)c(OC)c1OC ?
Anthrax LF inh2: -3; BoNT-F LC inh: -7; MazF activator: -4; BoNT A protease: 0; Bead autofluor: 19482*

How did Cc1cc(C(=O)N/N=C/c2ccc(-c3cccc(Cl)c3Cl)o2)n[nH]1 do in these assays?
Anthrax LF inh2: 0; BoNT-F LC inh: 3; MazF activator: 51*; BoNT A protease: 0; Bead autofluor: 2124

What do the screens show for `O=C(CCCC(=O)OCC(Cl)=C(Cl)Cl)Nc1cccc(F)c1`?
Anthrax LF inh2: -3; BoNT-F LC inh: 0; MazF activator: 2; BoNT A protease: 1; Bead autofluor: 22287*

What do the screens show for `COc1ccc(S(=O)(=O)Nc2ccc3c(c2)C(=O)N([C@H](C)CO)C[C@H](C)[C@@H](CN(C)C(=O)Nc2c(C)noc2C)OCCCC[C@H](C)O3)cc1`?
Anthrax LF inh2: -4; BoNT-F LC inh: 2; MazF activator: 0; BoNT A protease: 0; Bead autofluor: 3281

Results for C/C(=N\NC(=O)c1ccc(Cn2cc(Br)cn2)o1)c1ccc(NC(=O)c2ccoc2C)cc1 ?
Anthrax LF inh2: -17; BoNT-F LC inh: -70; MazF activator: 2; BoNT A protease: -40; Bead autofluor: inconclusive

Results for N=c1c(C(=O)NCc2ccc3c(c2)OCO3)cc2c(=O)n3ccccc3nc2n1Cc1cccnc1 ?
Anthrax LF inh2: 3; BoNT-F LC inh: -3; MazF activator: 14; BoNT A protease: -1; Bead autofluor: 24844*

What do the screens show for `Cc1noc(C)c1COc1ccc(C(=O)N2CCC(C)CC2)cc1`?
Anthrax LF inh2: -4; BoNT-F LC inh: -2; MazF activator: 4; BoNT A protease: 0; Bead autofluor: 2795

Results for CCCCNC(=O)NC12CC3CC(CC(C3)C1)C2 ?
Anthrax LF inh2: 0; BoNT-F LC inh: -4; MazF activator: 2; BoNT A protease: -1; Bead autofluor: 2272

How did O=S(=O)(NCC(c1ccccc1)N1CCNCC1)c1ccc(Cl)cc1 (stereo not given) do in these assays?
Anthrax LF inh2: -2; BoNT-F LC inh: -7; MazF activator: 6; BoNT A protease: -2; Bead autofluor: 21805*

What do the screens show for `O=C(Nc1ccn(CCCN2CCN(Cc3ccc(F)cc3)CC2)c(=O)n1)OCc1ccccc1`?
Anthrax LF inh2: -2; BoNT-F LC inh: -2; MazF activator: 17; BoNT A protease: 0; Bead autofluor: 3570

What do the screens show for `O=C(Nc1ccc(S(=O)(=O)N2CCN(Cc3ccccc3)CC2)cc1)c1cnccn1`?
Anthrax LF inh2: -3; BoNT-F LC inh: -6; MazF activator: 0; BoNT A protease: -2; Bead autofluor: 16875*

What do the screens show for `Cc1cc(C(=O)N2CCC2(C)C(=O)Nc2ccc3[nH]ncc3c2)nn1C` (stereo not given)?
Anthrax LF inh2: -4; BoNT-F LC inh: -10; BoNT A protease: 0; Bead autofluor: 3505

What do the screens show for `O=C(C1CCCN(Cc2cccc(F)c2)C1)N1CCCCC1` (stereo not given)?
Anthrax LF inh2: -1; BoNT-F LC inh: 2; MazF activator: 7; BoNT A protease: 0; Bead autofluor: 16903*

Results for CCOC(=O)C1=C(C)NC(SCC(N)=O)=C(C#N)C1c1ccccc1 (stereo not given) ?
Anthrax LF inh2: -3; BoNT-F LC inh: -13; MazF activator: 2; BoNT A protease: -1; Bead autofluor: 7427

How did Cc1cccc(OCC(=O)Nc2cccc(C(=O)Nc3ccccc3C(=O)O)c2)c1 do in these assays?
Anthrax LF inh2: -2; BoNT-F LC inh: -6; MazF activator: 1; BoNT A protease: 0; Bead autofluor: 1922

Results for Cc1ccc(NS(=O)(=O)c2ccc(-n3cccn3)cc2)nc1 ?
Anthrax LF inh2: 0; BoNT-F LC inh: -3; MazF activator: 0; BoNT A protease: 0; Bead autofluor: 5060

How did CCc1nc2oc3ccccc3c(=O)c2c(=O)n1-c1ccccc1 do in these assays?
Anthrax LF inh2: 0; BoNT-F LC inh: 3; MazF activator: 0; BoNT A protease: 0; Bead autofluor: 16529*

What do the screens show for `Brc1cc(Br)c2nc(-c3ccc(N4CCOCC4)cc3)ccc2c1`?
Anthrax LF inh2: 24; BoNT-F LC inh: 10; MazF activator: 2; BoNT A protease: inconclusive; Bead autofluor: 19443*

How did CCn1cnc2cc(NCc3ccc(OC)cc3)ccc21 do in these assays?
Anthrax LF inh2: -2; BoNT-F LC inh: -3; MazF activator: 0; BoNT A protease: -2; Bead autofluor: 23891*

Results for Cc1ccc(Nc2nc(C)c(CCC(C)C)c(=O)[nH]2)cc1 ?
Anthrax LF inh2: -2; BoNT-F LC inh: -5; MazF activator: 1; BoNT A protease: 1; Bead autofluor: 3586

How did CCCN1C(=O)/C(=C/c2c(NCCCOC(C)C)nc3c(C)cccn3c2=O)SC1=S do in these assays?
Anthrax LF inh2: 8; BoNT-F LC inh: 35*; MazF activator: 436*; BoNT A protease: 15; Bead autofluor: 4542

Screening data: PubChem, several laboratories
